Data taken from PMC4336329 (PLoS ONE, 2015).
The campaign covered roughly 310,000 compounds. About 14,000 (4.5%) showed an effect of 50% or more. Effects have a minus sign here. The entries come from a sample that favours strong results as a whole.

target: human ether-à-go-go-related gene (hERG) potassium channel (human, UniProt Q12809); assay: primary screen, population patch clamp on CHO cells stably expressing hERG; higher = less effect of the substance
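Note: peak tail current of the secondary pulse compared with the same well before compound.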

Sequence of human ether-à-go-go-related gene (hERG) potassium channel (Q12809 whole entry, looked up): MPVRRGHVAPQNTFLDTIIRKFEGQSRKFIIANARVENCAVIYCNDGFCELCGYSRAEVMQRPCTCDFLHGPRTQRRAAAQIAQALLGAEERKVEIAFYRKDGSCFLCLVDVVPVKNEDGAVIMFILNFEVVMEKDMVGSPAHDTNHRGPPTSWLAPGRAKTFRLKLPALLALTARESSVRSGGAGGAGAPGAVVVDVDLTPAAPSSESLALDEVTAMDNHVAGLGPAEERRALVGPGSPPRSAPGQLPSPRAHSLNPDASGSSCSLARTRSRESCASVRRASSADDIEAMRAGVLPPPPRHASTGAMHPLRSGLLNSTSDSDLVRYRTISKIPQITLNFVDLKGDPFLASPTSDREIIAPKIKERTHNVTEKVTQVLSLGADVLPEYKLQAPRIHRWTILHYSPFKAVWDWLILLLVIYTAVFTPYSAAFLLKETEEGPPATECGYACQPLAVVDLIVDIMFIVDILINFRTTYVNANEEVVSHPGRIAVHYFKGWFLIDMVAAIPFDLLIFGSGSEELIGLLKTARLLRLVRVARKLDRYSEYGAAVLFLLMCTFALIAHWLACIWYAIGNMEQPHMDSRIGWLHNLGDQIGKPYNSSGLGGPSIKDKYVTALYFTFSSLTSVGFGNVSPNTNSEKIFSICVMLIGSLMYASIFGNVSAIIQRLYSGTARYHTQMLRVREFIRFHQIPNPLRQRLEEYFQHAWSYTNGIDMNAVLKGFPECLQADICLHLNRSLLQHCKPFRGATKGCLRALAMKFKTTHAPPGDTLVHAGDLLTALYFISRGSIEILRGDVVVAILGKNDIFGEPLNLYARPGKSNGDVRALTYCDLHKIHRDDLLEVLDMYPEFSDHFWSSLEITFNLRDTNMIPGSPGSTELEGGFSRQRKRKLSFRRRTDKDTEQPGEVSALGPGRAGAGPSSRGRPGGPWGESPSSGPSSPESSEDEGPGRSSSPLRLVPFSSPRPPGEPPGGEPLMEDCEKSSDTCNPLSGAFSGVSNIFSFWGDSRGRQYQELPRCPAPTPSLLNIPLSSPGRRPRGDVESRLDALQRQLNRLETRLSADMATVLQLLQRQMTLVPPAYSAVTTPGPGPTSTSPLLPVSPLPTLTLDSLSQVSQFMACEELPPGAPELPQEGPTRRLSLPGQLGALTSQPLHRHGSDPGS

Compared with `CCN(c1ccc(OC)cc1)S(=O)(=O)c1csc(C(N)=O)c1`, `COc1ccc(C(=O)Cc2ccc(OC)c(OC)c2)c(OC)c1` is lower in “hERG current change (%, negative = inhibition) at 10uM” value: 6.68% for the first, -0.547% for the second.

First: Cc1ccccc1-n1nnc2c(=O)oc3ccccc3c21
Second: CCOC(=O)Cn1c(=O)oc2cc(S(=O)(=O)N3CCc4ccccc43)ccc21
The “hERG current change (%, negative = inhibition) at 10uM” value of the first is higher: 8.96% for the first, -2.03% for the second.

Compared with `Cc1ccc(-n2nc3ccc(NC(=O)/C=C/c4ccco4)cc3n2)cc1`, `Cc1cccc(CN2CCC(C(=O)Nc3ccc(-n4nc(C)cc4C)cc3)CC2)n1` is lower in “hERG current change (%, negative = inhibition) at 10uM” value: 7.32% for the first, -25.2% for the second.

Compared with `CCOC(=O)Cn1c(=O)oc2cc(S(=O)(=O)N3CCn4c3nc3ccccc34)ccc21`, `CCOC(=O)Cn1c(=O)oc2cc(S(=O)(=O)N3CCCc4ccccc43)ccc21` is higher in “hERG current change (%, negative = inhibition) at 10uM” value: -56.3% for the first, -26.9% for the second.

Compared with `Cc1cc(C)n(CCC(=O)Nc2cccc(F)c2)n1`, `Cc1cc(C)n(CCCN2CCC(C(=O)Nc3cccc(-c4cccc(F)c4)c3)CC2)n1` is lower in “hERG current change (%, negative = inhibition) at 10uM” value: 5.83% for the first, -80.4% for the second.

Compared with `Cc1ccccc1C(=O)N1CCC(C(=O)Nc2cccc(F)c2)CC1`, `Cc1cccc(CN2CCC(C(=O)Nc3cccc(-c4cccc(F)c4)c3)CC2)n1` is lower in “hERG current change (%, negative = inhibition) at 10uM” value: -3.49% for the first, -74% for the second.

Going from `COc1cccc(-c2cccc(NC(=O)C3CCN(Cc4cccc(C)n4)CC3)c2)c1` to `Cc1cccc(CN2CCC(C(=O)Nc3cccc(-c4cscn4)c3)CC2)n1`, the “hERG current change (%, negative = inhibition) at 10uM” value rises from -80.1% to -48.2%.

Going from `Cc1ccccc1OCCCCN1CCCCC1` to `CC(C)c1csc(CN2CCCC(CCC(=O)NCc3ccccc3F)C2)n1` (stereo not shown), the “hERG current change (%, negative = inhibition) at 10uM” value falls from 12.6% to -34.3%.

First: CC(=O)Oc1ccc(-c2cc3c(OC(C)=O)cc(OC(C)=O)cc3oc2=O)cc1
Second: CCOc1ccc(-c2c(C(=O)N/N=C/c3cccnc3)nnn2-c2nonc2N)cc1
The “hERG current change (%, negative = inhibition) at 10uM” value of the first is higher: 14.1% for the first, 9.94% for the second.

Compared with `O=S(=O)(NCC1CCCO1)c1ccc(NS(=O)(=O)c2ccc(F)cc2)cc1` (stereo not shown), `Cc1ccc(CNC(=O)CCC2CCCN(Cc3ccc4cccc(F)c4n3)C2)o1` (stereo not shown) is lower in “hERG current change (%, negative = inhibition) at 10uM” value: 14.6% for the first, -52.1% for the second.

First: Cc1cc(C)n(CC(=O)N2CCCC(N3CCN(Cc4ccc5c(c4)OCO5)CC3)C2)n1 (stereo not shown)
Second: Cc1nn(C(C)C)c(C)c1CN1CCCC(CCC(=O)NCc2ccccc2F)C1 (stereo not shown)
The “hERG current change (%, negative = inhibition) at 10uM” value of the first is lower: -14.2% for the first, 0.286% for the second.

Going from `O=C(NCCc1ccccn1)c1ccc(OC2CCN(Cc3ccccn3)CC2)cc1` to `Cc1ccc(CNC(=O)CCC2CCCN(Cc3cccc4cccnc34)C2)o1` (stereo not shown), the “hERG current change (%, negative = inhibition) at 10uM” value falls from 2.88% to -66%.

Going from `O=C(Nc1ncc(Cc2cccc(Cl)c2)s1)c1ccc([N+](=O)[O-])cc1` to `O=C(Nc1ccccc1)OCCOc1cccc(Br)c1`, the “hERG current change (%, negative = inhibition) at 10uM” value falls from 10.6% to 1.49%.

First: Cc1ccc(CNC(=O)CCC2CCCN(Cc3c(C)nn(C(C)C)c3C)C2)o1 (stereo not shown)
Second: Cc1ccc(CNC(=O)CCC2CCCN(Cc3cccc4ncccc34)C2)o1 (stereo not shown)
The “hERG current change (%, negative = inhibition) at 10uM” value of the first is higher: -16.6% for the first, -22.4% for the second.

First: O=C(NN1C(=O)C2C3C=CC([C@H]4CC34)[C@@H]2C1=O)c1ccc(Br)cc1 (stereo partly shown)
Second: CCCN(CCC)Cc1c(C(=O)N/N=C/c2ccc(Br)cc2)nnn1-c1nonc1N
The “hERG current change (%, negative = inhibition) at 10uM” value of the first is higher: 8.18% for the first, -15.3% for the second.

First: COc1ccc(CNC(=O)CC2C(=O)NCCN2C2Cc3ccccc3C2)cc1 (stereo not shown)
Second: Cc1nc(SCC(=O)NC2CCCC2)[nH]c(=O)c1Cc1ccccc1
The “hERG current change (%, negative = inhibition) at 10uM” value of the first is lower: -28.5% for the first, 7.93% for the second.

Compared with `CCc1c(C(=O)Nc2cc(C)cc(C)c2)[nH]c(C)c1C(C)=O`, `Cc1nn(C2CCS(=O)(=O)C2)c(Cl)c1/C=C/C(=O)OCC(=O)c1cc(C)n(-c2ccc(F)cc2)c1C` (stereo not shown) is lower in “hERG current change (%, negative = inhibition) at 10uM” value: 12.7% for the first, 4.11% for the second.

Compared with `CCN1CCN(C(=O)c2cc(-c3cccnc3)nc3ccc(Br)cc23)CC1`, `O=C(c1ccc(-n2c(SCc3cc(F)ccc3F)nc3ccccc3c2=O)cc1)N1CCOCC1` is higher in “hERG current change (%, negative = inhibition) at 10uM” value: -28.5% for the first, 8.7% for the second.

Going from `CCCN(CCC)Cc1c(C(=O)N/N=C/c2ccncc2)nnn1-c1nonc1N` to `CCN(CC)Cc1c(C(=O)N/N=C/c2ccncc2)nnn1-c1nonc1N`, the “hERG current change (%, negative = inhibition) at 10uM” value rises from -64.1% to -55.9%.

Compared with `CN(C)Cc1c(C(=O)N/N=C/c2ccncc2)nnn1-c1nonc1N`, `CCN(CC)Cc1c(C(=O)N/N=C/c2cccnc2)nnn1-c1nonc1N` is lower in “hERG current change (%, negative = inhibition) at 10uM” value: 3.67% for the first, -10.9% for the second.

First: CCCN(CCC)Cc1c(C(=O)N/N=C/c2ccsc2)nnn1-c1nonc1N
Second: CCN(CC)Cc1c(C(=O)N/N=C(\C)c2ccncc2)nnn1-c1nonc1N
The “hERG current change (%, negative = inhibition) at 10uM” value of the first is higher: -14.6% for the first, -80.3% for the second.

Going from `CCCc1c(C(=O)N/N=C(/C)c2ccncc2)nnn1-c1nonc1N` to `COCc1c(C(=O)N/N=C(\C)c2ccncc2)nnn1-c1nonc1N`, the “hERG current change (%, negative = inhibition) at 10uM” value rises from 0.629% to 7.11%.

First: CCOc1cccc(-c2c(C(=O)N/N=C/c3ccncc3)nnn2-c2nonc2N)c1
Second: CCOc1cccc(-c2c(C(=O)N/N=C/c3cccnc3)nnn2-c2nonc2N)c1
The “hERG current change (%, negative = inhibition) at 10uM” value of the first is higher: -9.65% for the first, -54% for the second.
